According to ChEMBL document CHEMBL1961873, “Compounds: GSK PKIS; Assays: Nanosyn kinase panel” (2012):

The molecules below were run against Protein kinase C alpha type (Homo sapiens) (UniProt P17252). Settings: at 0.1 µM.

Structure (SMILES) | inhibition [%]
O=C(Nc1ccc(Oc2ccc3[nH]c(NC(=O)c4ccco4)nc3c2)cc1)Nc1cc(C(F)(F)F)ccc1F | -3.29
Cc1ccc(Nc2ccnc(Nc3cccc(C(N)=O)c3)n2)cc1O | -1.9
CCCN1CCCC(c2ccc(Nc3nc(Nc4cc(F)ccc4C(N)=O)c4cc[nH]c4n3)c(OC)c2)C1 (stereo not drawn) | 2.24
CC(C)c1ccc2c(c1)NC(=O)/C2=N/Nc1ccc(S(N)(=O)=O)cc1 | -0.57
NS(=O)(=O)c1ccc(-c2cc3ccncc3cc2OCc2ccccc2)cc1 | 0.12
CN1CCN(C(=O)c2ccc(NC(=O)Nc3ccc(N(C)c4ccnc(Nc5ccc(CS(C)(=O)=O)cc5)n4)cc3)cc2)CC1 | -0.39
CN(c1ccc(NC(=O)Nc2ccc(OC(F)(F)F)cc2)cc1)c1ccnc(Nc2cccc(S(N)(=O)=O)c2)n1 | 0.02
CS(=O)(=O)CCNCc1nc(-c2ccc3ncnc(Nc4ccc(OCc5cccc(C(F)(F)F)c5)cc4)c3c2)cs1 | -0.15
Nc1nccc(C#Cc2cncnc2Nc2ccc(OCc3cccc(F)c3)c(Cl)c2)n1 | 1.36
COc1ccc(-c2nn3ncccc3c2-c2ccnc(Nc3cccc(C(F)(F)F)c3)n2)cc1 | 0.27
Cc1cc(Cl)cc2c1NC(=O)C2=NNc1ccc(S(N)(=O)=O)cc1 | 0.07
Cc1ccc(O)cc1Nc1ccnc2ccc(S(C)(=O)=O)cc12 | 1.78
CCn1c(-c2nonc2N)nc2ccc(F)cc21 | 1
COc1cc2ncnc(Nc3ccc4c(cnn4Cc4ccccc4)c3)c2cc1OC | 0.53
Cc1nc(-c2ccccc2)n2nc(NCCCN3CCOCC3)ncc12 | -0.23
OCc1ccc(-c2nc(-c3ccccn3)c(-c3ccc4c(c3)OCO4)[nH]2)cc1 | 1.27
[O-][S+]1CCN(Cc2ccc(-c3ccc4ncnc(Nc5ccc(OCc6ccccc6)c(Cl)c5)c4c3)o2)CC1 | 0.05

Structure (SMILES) | inhibition [%]
Cc1ccc2c(-c3ccnc(Nc4cccc(C(F)(F)F)c4)n3)c(-c3ccccc3)nn2n1 | 1.57
CCOc1nccc2c1nc(-c1nonc1N)n2CC | -0.03
NS(=O)(=O)c1ccc(N/N=C2\C(=O)Nc3ccc(Cl)cc32)cc1 | 0.69
COc1cccc(-n2ncc3c(N/N=C/c4ccc(S(C)(=O)=O)cc4)ncnc32)c1 | -3.07
CCS(=O)(=O)c1ccc(OC)c(Nc2nccc(N(C)c3ccc4c(C)n[nH]c4c3)n2)c1 | 0.55
Cc1ccc2c(c1)/C(=N/Nc1ccc(S(N)(=O)=O)cc1)C(=O)N2 | 0.13
Cc1cc(O)cc(C)c1/C=C/c1cncc(C(=O)N(C)C)c1 | 0.28
O=C1Nc2ccccc2/C1=C/Nc1ccc2[nH]c(=O)[nH]c2c1 | 0.57
COC(=O)c1ccc2c(c1)C(=Cc1cc(Br)c(O)c(Br)c1)C(=O)N2 | 0.87
NS(=O)(=O)c1cccc(-c2cc3ccncc3cc2OCc2ccccc2)c1 | 1.18
C[C@@H](Oc1cc(-n2cnc3ccc(OC[C@@H](O)CO)cc32)sc1C(N)=O)c1ccccc1Cl | -0.25
NC(=O)c1cccc(Nc2nccc(Nc3cccc(F)c3)n2)c1 | 0.15
Cc1ccc(NC(=O)CC2CC2)cc1-c1ccc(C(=O)NCC2CC2)cc1 | 0.78
Cc1ccc(C(=O)NC2CC2)cc1-c1ccc2[nH]ncc2c1 | -0.47
Nc1nccc(-c2c(-c3ccc(F)cc3)ncn2CCCN2CCOCC2)n1 | 0.84
N#Cc1c(NC(=O)c2ccccc2F)sc2c1CCCC2 | -0.76
CN(C)CCCn1c(-c2nonc2N)nc2cnccc21 | 0.8

The molecules below were run against Protein kinase C alpha type (Homo sapiens) (UniProt P17252). Settings: at 1 µM.

Structure (SMILES) | inhibition [%]
O=C(Nc1ccc(Oc2ccc3[nH]c(NC(=O)c4ccco4)nc3c2)cc1)Nc1cc(C(F)(F)F)ccc1F | -2.22
Cc1ccc(Nc2ccnc(Nc3cccc(C(N)=O)c3)n2)cc1O | 8.24
CCCN1CCCC(c2ccc(Nc3nc(Nc4cc(F)ccc4C(N)=O)c4cc[nH]c4n3)c(OC)c2)C1 (stereo not drawn) | 15.9
CC(C)c1ccc2c(c1)NC(=O)/C2=N/Nc1ccc(S(N)(=O)=O)cc1 | 0.11
NS(=O)(=O)c1ccc(-c2cc3ccncc3cc2OCc2ccccc2)cc1 | 1.77
CN1CCN(C(=O)c2ccc(NC(=O)Nc3ccc(N(C)c4ccnc(Nc5ccc(CS(C)(=O)=O)cc5)n4)cc3)cc2)CC1 | 0.75
CN(c1ccc(NC(=O)Nc2ccc(OC(F)(F)F)cc2)cc1)c1ccnc(Nc2cccc(S(N)(=O)=O)c2)n1 | 0.85
CS(=O)(=O)CCNCc1nc(-c2ccc3ncnc(Nc4ccc(OCc5cccc(C(F)(F)F)c5)cc4)c3c2)cs1 | -0.72
Nc1nccc(C#Cc2cncnc2Nc2ccc(OCc3cccc(F)c3)c(Cl)c2)n1 | 1.81
COc1ccc(-c2nn3ncccc3c2-c2ccnc(Nc3cccc(C(F)(F)F)c3)n2)cc1 | 1.31
Cc1cc(Cl)cc2c1NC(=O)C2=NNc1ccc(S(N)(=O)=O)cc1 | -0.61
Cc1ccc(O)cc1Nc1ccnc2ccc(S(C)(=O)=O)cc12 | 11.2
CCn1c(-c2nonc2N)nc2ccc(F)cc21 | 1.33
COc1cc2ncnc(Nc3ccc4c(cnn4Cc4ccccc4)c3)c2cc1OC | 0.88
Cc1nc(-c2ccccc2)n2nc(NCCCN3CCOCC3)ncc12 | 0.9
OCc1ccc(-c2nc(-c3ccccn3)c(-c3ccc4c(c3)OCO4)[nH]2)cc1 | 2.06
[O-][S+]1CCN(Cc2ccc(-c3ccc4ncnc(Nc5ccc(OCc6ccccc6)c(Cl)c5)c4c3)o2)CC1 | 0.88

Structure (SMILES) | inhibition [%]
Cc1ccc2c(-c3ccnc(Nc4cccc(C(F)(F)F)c4)n3)c(-c3ccccc3)nn2n1 | 10.6
CCOc1nccc2c1nc(-c1nonc1N)n2CC | 1.03
NS(=O)(=O)c1ccc(N/N=C2\C(=O)Nc3ccc(Cl)cc32)cc1 | 1.45
COc1cccc(-n2ncc3c(N/N=C/c4ccc(S(C)(=O)=O)cc4)ncnc32)c1 | -0.59
CCS(=O)(=O)c1ccc(OC)c(Nc2nccc(N(C)c3ccc4c(C)n[nH]c4c3)n2)c1 | 1.48
Cc1ccc2c(c1)/C(=N/Nc1ccc(S(N)(=O)=O)cc1)C(=O)N2 | -0.36
Cc1cc(O)cc(C)c1/C=C/c1cncc(C(=O)N(C)C)c1 | 1.71
O=C1Nc2ccccc2/C1=C/Nc1ccc2[nH]c(=O)[nH]c2c1 | 2.34
COC(=O)c1ccc2c(c1)C(=Cc1cc(Br)c(O)c(Br)c1)C(=O)N2 | 2.31
NS(=O)(=O)c1cccc(-c2cc3ccncc3cc2OCc2ccccc2)c1 | 1.96
C[C@@H](Oc1cc(-n2cnc3ccc(OC[C@@H](O)CO)cc32)sc1C(N)=O)c1ccccc1Cl | 3.02
NC(=O)c1cccc(Nc2nccc(Nc3cccc(F)c3)n2)c1 | 4.54
Cc1ccc(NC(=O)CC2CC2)cc1-c1ccc(C(=O)NCC2CC2)cc1 | 1.96
Cc1ccc(C(=O)NC2CC2)cc1-c1ccc2[nH]ncc2c1 | 0.07
Nc1nccc(-c2c(-c3ccc(F)cc3)ncn2CCCN2CCOCC2)n1 | 4.5
N#Cc1c(NC(=O)c2ccccc2F)sc2c1CCCC2 | 1.15
CN(C)CCCn1c(-c2nonc2N)nc2cnccc21 | 3.62
